# Source: PubChem BioAssay
# SNCA viab count – counter-screen for SNCA expression inhibitors: cell viability. HEK-293-SNCA-luc viability, GF-AFC fluorescence, 24 h. Potency, µM (doses to about 57.1 µM), without a hit: top-dose activity change, negative = cytotoxicity, hits mostly cytotoxic. hit rate 0.12% among 150,000;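 also: potency is read from the fitted curve at half-maximal effect; 0% = DMSO-treated cells and -100% = medium-only wells without cells; nearly all actives have a fitted effect of over 30% in size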
#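 HEK-293-SNCA-luc cells (1500/well) plated 24 h, then exposed 24 h to a dilution series; GF-AFC added 30 min at 37C, fluorescence 405/540 nm; normalised to medium-only and DMSO wells, Hill fit.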
# Luciferase inh – Photinus pyralis luciferase inhibition; Potency, µM (series often up to 115 µM), most hits filed as inhibitors; P08659; hit rate 2.5% among 76,000; purified P. pyralis luciferase, luminescence, biochemical; AID 1347043; also: potency is read from the fitted curve at half-maximal effect; nearly all actives have a fitted effect of over 65% in size
# Target sequence (P08659 whole entry, looked up): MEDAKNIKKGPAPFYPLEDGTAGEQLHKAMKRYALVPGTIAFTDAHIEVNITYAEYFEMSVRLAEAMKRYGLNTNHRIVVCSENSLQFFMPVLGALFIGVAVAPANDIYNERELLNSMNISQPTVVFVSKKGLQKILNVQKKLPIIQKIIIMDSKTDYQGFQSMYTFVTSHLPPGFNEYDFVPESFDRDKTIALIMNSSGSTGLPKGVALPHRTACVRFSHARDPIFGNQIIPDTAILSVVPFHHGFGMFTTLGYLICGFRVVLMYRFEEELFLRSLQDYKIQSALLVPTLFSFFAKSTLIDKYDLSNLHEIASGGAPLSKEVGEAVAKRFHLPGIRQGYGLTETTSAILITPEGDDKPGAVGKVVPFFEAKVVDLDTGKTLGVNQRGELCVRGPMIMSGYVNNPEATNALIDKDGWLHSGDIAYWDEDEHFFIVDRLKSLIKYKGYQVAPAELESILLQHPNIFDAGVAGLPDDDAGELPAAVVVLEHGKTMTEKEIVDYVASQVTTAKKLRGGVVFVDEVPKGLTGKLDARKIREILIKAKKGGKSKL
#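 Luminescence read by CCD imaging after purified firefly luciferase (10nM final) was added to substrate buffer holding 10uM D-luciferin and 10uM ATP, pH 7.5, pre-dosed with compound.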
# HEK293 tox – cytotoxic compounds in HEK 293 cells; hit rate 6.6% among 94,000; HEK 293 viability, ATP luminescence (CellTiter-Glo), 48-72 h; Potency, µM (titrated, usually from 115 µM), for inactives: at the highest dose activity change, negative = cytotoxicity, hits mostly inhibitors; also: potency is read from the fitted curve at half-maximal effect; nearly all actives have a fitted effect of over 60% in size
#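 Luminescence from cellular ATP, measured with CellTiter-Glo, indicates HEK 293 viability. Cells plated at 250 cells/well are treated with compound for 48 or 72 hr at 37 degree Celsius before reagent addition.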
# 3T3 cytotox – kills NIH 3T3 cells; NIH 3T3 viability, CellTiter-Glo ATP luminescence, 48-72 h; Potency, µM (top dose mostly 96.7 µM), inactives show top-dose activity change, negative = cytotoxicity, hits mostly inhibitors; hit rate 4.3% among 94,000; AID 1345082; also: potency is read from the fitted curve at half-maximal effect; nearly all actives have a fitted effect of over 55% in size
#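 ATP-dependent luminescence (CellTiter-Glo) served as the viability signal for NIH 3T3 cells treated with compound for 48 or 72 hr at 37 °C.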
# SNCA expr inhib – SNCA gene expression inhibition; Potency, µM (titrated, usually from 57.2 µM), without a hit: at the top dose activity change, negative = inhibition, usual class: inhibitors; HEK-293 SNCA-luciferase knock-in, luminescence, 24 h; hit rate 0.17% among 140,000; AID 1671194;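 also: potency is read from the fitted curve at half-maximal effect; plate controls were DMSO cells for no effect and cell-free wells for full effect; nearly all actives have a fitted effect of over 45% in size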
# IP6K1 inh – inhibitors of human IP6K1; IP6K1 kinase, ADP-Glo luminescence, 2 h; active compounds read low; activity change, % (series mostly up to about 58 µM); hit rate 0.81% among 140,000; AID 1645851; in the data active = activity change below about -25%
#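 ADP-Glo luminescence measures ADP made by human IP6K1 during a 2 h RT reaction with ATP/IP6 (mix at 1.3 mM/130 uM); top library doses 57.5 and 19.1 uM final.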
# IP6K1 inh cnf – human IP6K1 inhibition, confirmatory; shares compounds with IP6K1 inh; recombinant IP6K1 kinase, ADP-Glo luminescence, 2 h; Potency, µM (highest dose often 49 µM), for inactives: at the highest dose activity change, negative = inhibition, most hits filed as inhibitors; hit rate 13% among 1,200; AID 1645852; also: potency is read from the fitted curve at half-maximal effect; nearly all actives have a fitted effect of over 65% in size
# Starred values were filed as active, the others as inactive; i = inactive; ? = inconclusive; . = not tested or not shown; [ ] = another dose, or the depositor's remark. Most compounds without a hit are left out; they make up all but 7.3% or so of the library. Unless noted, calls follow the shape of the dose curve; as a rule, active = well fitted curve in the direction sought with a large enough effect; inconclusive = small, poorly fitted or top-dose-only effect, or another doubt; inactive = no such curve, though single readings can be large; an effect the other way counts as inactive or inconclusive. Unless noted, % is scaled to controls: 0 for no effect and ±100 for the full control effect.
SMILES,SNCA viab count,Luciferase inh,HEK293 tox,3T3 cytotox,SNCA expr inhib,IP6K1 inh,IP6K1 inh cnf
Cc1ccc(C(=O)N2CCC(n3cc(-c4nc(C(C)C)no4)nn3)CC2)cc1F,-2%,i,?,-26%,-7%,18,.
NC(=O)NCc1cn(C2CCN(Cc3cc4ccccc4s3)CC2)nn1,-18%,i,-21%,-25%,34%,15,.
CN1CCN(Cc2ccc(-c3cnc4[nH]cc(-c5ccc6[nH]ccc6c5)c4c3)cc2)CC1,-30%,.,.,.,.,-47*,9.2µM*
O=C(c1ccc(-c2ncc3cnc(C4=CCOCC4)cn23)cc1)N1CC[S+](=O)([O-])CC1,-4%[87.6 µM],i,1%[172 µM],?,9%[87.6 µM],-12,.
O=c1c(S(=O)(=O)c2ccc(Cl)cc2)cn(Cc2ccc(F)cc2)c2ccc(F)cc12,14%,.,.,.,23%,-38*,?
O=C(O)CCC(=O)N1Cc2ccccc2CC2(CCCN2CC2CCNC2)C1 (centres undefined),-2%,.,-6%,-7%,?,2,.
COc1ccc2cc(-c3cn4c(n3)sc3cc(F)ccc34)c(=O)oc2c1,0%,.,.,.,100%,58,.
CC(C)Oc1ccc2c(NC(=O)CN3CCCC3=O)nn(Cc3ccccc3)c2c1,-7%,i,?,-31%,22%,-33*,-4%
Cc1noc(-c2cn(C3CCCN(C(=O)c4ccc(C)c(C)c4)C3)nn2)n1 (centres undefined),8%,i,-4%,-25%,-21%,3,.
O=C(NC1C[C@H]2CC[C@@H](C1)N2C(=O)Cc1cccc(Cl)c1)c1ccncc1 (some centres undefined),7%,i,-26%,-34%,-15%,26,.
CCn1c2ccccc2c2cc(CN3CCN(Cc4ccccc4F)CC3)ccc21,12%,.,.,.,-11%,-26*,-1%
O=C(NCCc1ccccn1)C1CCN(Cc2ccccc2-c2cccnc2)CC1,-1%,.,3%,-15%,2%,5,.
O=C(Cn1cccn1)N1CC(c2noc(C3CCCN3CC3CC3)n2)C1 (centres undefined),8%[12.5 µM],i,-16%,-12%,-14%,9,.
CCCCCCCC(=O)[O-].CCCCCCCC(=O)[O-].[Zn+2],-24%[23.9 µM],.,.,.,-52%[25.6 µM],-36*,?
O=C(NCCCN1CCOCC1)C1CN(S(=O)(=O)c2ccccc2)CC12CCCCC2 (centres undefined),6%,i,-5%,5%,3%,-1,.
COCCOC1CCN(C(=O)c2ccsc2)C1 (centres undefined),-4%,.,1%,-7%,-23%,2,.
CN(C)c1ccc(NC(=O)c2cc(-c3ccc(C(F)(F)F)cc3)nc3c2cnn3C)cc1,.,.,-3%,-31%,.,-11,.
CNCC(=O)N1C[C@@H](C(=O)O)[C@H](c2ccccc2)C1,-13%,i,i,i,10%,20,.
COc1ccc(NC(=O)Cc2csc(COc3cccc(C)c3)n2)cc1OC,-2%,.,.,.,3%,-27*,34%
Cc1cc(C)cc(C(=O)N2CCC(Cc3nc(-c4cnccn4)no3)CC2)c1,3%,i,1%,-14%,-16%,4,.
COc1cccc(NC(=O)CSCc2cc(=O)c3ccc(C)c(C)c3[nH]2)c1,6%,.,.,.,14%,-37*,?
Cc1nnc(NC(=O)c2nc(S(=O)(=O)Cc3ccccc3)ncc2Cl)s1,?,.,.,.,?,-35*,-18%
O=C1Nc2ccc(I)cc2/C1=C/c1cc(Br)c(O)c(Br)c1,-9%,.,.,.,7%,.,2.9µM*
CCOC(=O)c1csc(Nc2ccc(Cl)cc2)n1,-12%,.,.,.,.,-27*,?
CN(C)c1cc(=O)c2ccnc(N3CCN(c4ccccn4)CC3)c2o1,8%[87.6 µM],i,-2%[172 µM],?,-7%[87.6 µM],-27*,?
SMILES,SNCA viab count,Luciferase inh,HEK293 tox,3T3 cytotox,SNCA expr inhib,IP6K1 inh,IP6K1 inh cnf
O=C(NCc1nnc2ccc(-c3ccc(Cl)cc3)nn12)c1ccc(Cl)s1,-2%,i,i,i,3%,8,.
Cc1cccc(C(=O)NC2CCN(c3cc(-c4ccc(F)cc4)[nH]n3)CC2)c1,6%,i,?,3%,65%,28,.
COCCn1c(=O)c(C(=O)NCCc2ccccc2)nc2cccnc21,-8%[87.6 µM],.,-10%[172 µM],-22%[138 µM],-7%[87.6 µM],13,.
CN(C)c1ccc2nc3ccc(=[N+](C)C)cc-3sc2c1,?,.,.,.,56%[25.6 µM],-30*,15µM*
O=C(Nc1cc2cc[nH]c2cn1)c1ccccc1,?,.,.,.,1.5µM*,-28*,?
Cc1ccc(NC(=O)CSCc2cnn(-c3ccccc3)c2-n2cccc2)c(C)c1,-4%,.,.,.,-28%,-28*,2%
CCCCc1nn(CC(=O)NCC2Cc3ccccc3CN2C)c(=O)n1CC (centres undefined),-5%,i,i,-2%,-8%,-30*,-7%
Cn1cc(CN2CCCC(COc3ccccc3C(=O)NC3CC3)C2)c2ccccc21 (centres undefined),?,i,?,-26%,-19%,10,.
CCc1nc2c(c(-c3ccc(OC)cc3)n1)CCN(C(=O)c1ccccc1)CC2,-1%,.,-10%,?,1%,-3,.
O=C(Cc1ccc(F)cc1)N1CCCN(c2ccc3nnc(C4CC4)n3n2)CC1,.,.,i,-3%,.,8,.
O=C(O)Cn1nnc(-c2ccc(OCc3cccc(C(F)(F)F)c3)cc2)n1,1%,.,.,.,6%,-30*,?
O=C(NCc1cccc(C(F)(F)F)c1)[C@@H]1CCCN1c1nccc(Nc2ccccc2Cl)n1,-7%[12.5 µM],.,?,?,-26%,-7,.
Cc1cc(-c2cnc(N)c3c(-c4ccc5scnc5c4)csc23)n(C)n1,-36%,.,.,.,.,-31*,?
CCOC(=O)c1ccc(NC(=O)Cc2ccc(-n3c(CC)nc4cccnc43)cc2)cc1,?,.,.,.,5%,-45*,?
O=C(c1cccc(Cl)c1)N(Cc1cccc(F)c1)C1CCS(=O)(=O)C1 (centres undefined),3%,.,.,.,7%,-37*,-14%
Cn1cnc2cc(-c3ccc(F)cc3)cc(C(=O)NCCc3cnc[nH]3)c21,-2%[87.6 µM],i,3%[172 µM],?,-28%[87.6 µM],-31*,?
CCOC(=O)C1CCCN(C(=O)c2ccc3c(c2)sc2nc(-c4cccc(OC)c4)cn23)C1 (centres undefined),1%,.,.,.,42%,-31*,3%
O=C(O)CSc1cc(NS(=O)(=O)c2ccc(Br)cc2)c2ccccc2c1O,?,.,.,.,.,-76*,?
